# Experiments:
# Details in all cases: concentration: 1 μM, replicates: in singlicate; n = 1
# DYRK1B = test system: DYRK1B
# DYRK2 = test system: DYRK2
# EGFR = test system: EGFR
# EIF2AK1 = test system: EIF2AK1
# EPHA1 = test system: EPHA1
# EPHA2 = test system: EPHA2
# EPHA3 = test system: EPHA3
# EPHA4 = test system: EPHA4
# EPHA5 = test system: EPHA5
# EPHA6 = test system: EPHA6
# EPHA7 = test system: EPHA7
# EPHA8 = test system: EPHA8
# EPHB1 = test system: EPHB1
# EPHB2 = test system: EPHB2
# EPHB3 = test system: EPHB3
# EPHB4 = test system: EPHB4
# EPHB6 = test system: EPHB6
# ERBB2 = test system: ERBB2
# ERBB3 = test system: ERBB3
# ERBB4 = test system: ERBB4
# 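Also: KINOMEscan kinase panel screen.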
SMILES,%Inh (DYRK1B) [%],%Inh (DYRK2) [%],%Inh (EGFR) [%],%Inh (EIF2AK1) [%],%Inh (EPHA1) [%],%Inh (EPHA2) [%],%Inh (EPHA3) [%],%Inh (EPHA4) [%],%Inh (EPHA5) [%],%Inh (EPHA6) [%],%Inh (EPHA7) [%],%Inh (EPHA8) [%],%Inh (EPHB1) [%],%Inh (EPHB2) [%],%Inh (EPHB3) [%],%Inh (EPHB4) [%],%Inh (EPHB6) [%],%Inh (ERBB2) [%],%Inh (ERBB3) [%],%Inh (ERBB4) [%]
O=C1NC(=O)C(c2ccccc2Cl)=C1Nc1cccc(Cl)c1 [SB-342409],0,23,0,27,8,7,0,25,0,17,15,19,8,12,13,15,0,0,0,9
COc1ccc(NC(=O)c2ccoc2)cc1-c1ccc(C(=O)NCC2CC2)cc1 [GW810437],8,21,0,0,0,0,15,0,0,0,0,1,4,0,0,0,24,15,12,7
c1ccc(Oc2ccc(Nc3ccnc4cc(-c5ccc(CN6CCCCC6)o5)ccc34)cc2)nc1 [GW567143],0,10,55,0,78,0,6,3,0,0,0,12,6,0,4,7,66,18,96,51
Fc1cc(Cl)ccc1Nc1ccnc2cc(-c3ccc(CN4CCOCC4)o3)ccc12 [GW560109],7,13,71,10,94.5,34,32,41,0,65,59,90.2,50,44,15,55,91.7,34,80,25
COc1cccc(C2=C(Nc3cccc(O)c3)C(=O)NC2=O)c1 [SB-390771],24,9,41,3,0,29,0,27,0,24,10,18,11,16,31,16,49,23,0,2
Nc1ncnc2scc(-c3ccc(NC(=O)Cc4cc(F)ccc4F)cc3)c12.O=C(O)C(F)(F)F [SB-731254-M],0,0,80,95.2,13,100,21,24,0,0,4,0,0,15,0,5,98.8,39,0,53
Cc1nn2c(=O)cc(N3CCO[C@H](C)C3)nc2n1Cc1cccc(Cl)c1Cl [GSK2373693],11,12,28,1,1,21,0,0,0,0,0,2,3,66,0,5,3,0,0,0
Cc1cc(-c2ccnc(Nc3cccc(C#N)c3)n2)cc(C)c1O [GSK1440913],51,61,38,0,27,24,4,13,0,13,18,21,18,19,18,16,90.3,27,7,0
Cl.Cl.NC(CNC(=O)c1cc(Br)c(-c2ccnc3[nH]ccc23)s1)c1ccccc1 (stereo not shown) [GSK1322949],95,80,17,1,24,1,26,0,0,0,10,24,27,15,0,3,75,24,18,0
CCn1c(-c2nonc2N)nc2c(-c3ccccc3)ncc(OCCCN)c21.O=C(O)C(F)(F)F.O=C(O)C(F)(F)F [GSK260205],0,14,56,90.8,24,0,12,0,0,0,6,10,0,0,0,7,0,89,0,41
COc1cccc(-c2nc(-c3ccccc3)[nH]c2-c2ccncc2)c1 [SB-610250],20,2,12,5,18,0,0,17,0,9,9,25,16,0,24,0,22,31,20,0
COC(=O)Nc1nc2ccc(Oc3ccc(NC(=O)Nc4cc(C(F)(F)F)ccc4F)cc3)cc2[nH]1.Cl [GW654607],42,13,29,26,90.9,98,39,96.8,66,97.7,89,99.6,81,80,40,58,92.4,6,0,6
Cl.O=C(Nc1ccc(Oc2ccc3[nH]c(NC(=O)c4ccco4)nc3c2)cc1)Nc1cc(C(F)(F)F)ccc1F [GW683134],6,0,44,4,91.8,95.2,20,93.6,48,96.4,86,99.5,70,72,24,60,93.7,9,0,29
O=C(Nc1c(F)cccc1F)c1cc(C(=O)c2ccccc2F)c[nH]1 [GSK1326180],17,12,26,0,0,11,0,9,0,2,0,0,4,0,6,0,0,35,20,0
Cn1cc(-c2ccc3c(c2)CCN3C(=O)Cc2cc(F)cc(F)c2F)c2c(N)ncnc21 [GSK2634140],4,5,16,80,4,9,0,6,0,1,3,8,14,0,11,0,87,31,0,41
Cc1ccc(NC(=O)c2ccc(Cl)c(Cl)c2)cc1-c1ccc(C(=O)Nc2ccncc2)cc1 [GSK1398460],6,7,32,7,13,14,1,32,12,18,9,35,17,17,25,19,16,2,0,4
CC(C)(C)c1ccc(C(=O)Nc2cn3cc(-n4ccnc4)ccc3n2)cc1,94.8,67,9,0,0,0,16,0,0,12,0,0,3,8,0,0,2,29,8,37
Nc1ncc(-c2ccc3nccc(-c4ccncc4)c3c2)cc1S(=O)(=O)N1CCCCC1 [GSK1693850],2,22,1,0,0,21,22,3,0,0,3,8,0,15,0,8,43,31,0,20
N#Cc1cnc2cc(-c3cnc(CNCCN4CCOCC4)s3)ccc2c1Nc1ccc(Oc2ccccc2)cc1 [GW664114],5,14,98.1,0,8,0,10,11,0,19,0,25,0,7,10,10,21,79,100,100
Cc1ccc(Nc2ccnc(Nc3ccc(C)c(F)c3)n2)cc1O.Cl [GW582868],0,0,38,3,48,19,0,2,0,6,0,26,1,0,0,8,0,19,13,9

# Reference: publication PMC5540273 (PLoS ONE, 2017)
